The results in this text go back to PubChem BioAssay (Tox21).

Several values for one entry are separate records, joined by “and”; a condition that tells them apart may be missing. Equal values may be shown once. Results filed as inconclusive are left out. Where a structure was tested more than once in an assay, its records may differ in their call. Activity calls are given as the source filed them. Unless noted, calls come from the whole dose curve; as a rule, active = well fitted curve in the direction sought with a large enough effect in the repeat runs; inconclusive = weak or mixed curves; inactive = no such curve, though single readings can be large; an effect the other way counts as inactive or inconclusive.

Test [1] addresses Retinoic acid receptor RXR-alpha (Homo sapiens) (UniProt P19793). In words: qHTS assay to identify small molecule agonists of the RXR signaling pathway (AID 1159527; calls by dose curve; note: nearly all actives have a fitted effect of over 35% in size; note: potency is the fitted concentration of half-maximal effect). An outline of the steps: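 16 hr incubation of compound-treated RXR-alpha-UAS-bla HEK 293T cells (2% charcoal-stripped FBS, 37 C) preceded a 2 hr room-temperature LiveBLAzer FRET substrate step and blue/green fluorescence measurement.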
On the technique in general: In qHTS, concentration-response curves come from the screen itself.

Test [2] in a line: qHTS assay to identify small molecule agonists of the RXR signaling pathway - cell viability counter screen (AID 1159529).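 Note: HEK 293T cells carrying an RXR-alpha UAS beta-lactamase reporter; series mostly up to about 77 µM; nearly all actives have a fitted effect of over 50% in size.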 An outline of the steps:
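In this parallel viability measure, GeneBLAzer RXR-alpha HEK 293T cells (2% charcoal-stripped FBS) were given a 5 hr preincubation, treated with compounds 16 hr at 37 C, and read by CellTiter-Glo luminescence.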

The nature of test [3]: qHTS assay to identify small molecule antagonists of the retinoic acid receptor (RAR) signaling pathway (AID 1159552; note: nearly all actives have a fitted effect of over 50% in size; note: potency is the fitted concentration of half-maximal effect). An outline of the steps:
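C3RL4 RARE-luc cells, overnight plating; retinol 1 uM final added right after compound; 6 hr 37 C; luciferase read at 30 min RT.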

Test [4] can be described thus: qHTS assay to identify small molecule agonists of the retinoic acid receptor (RAR) signaling pathway (AID 1159553). Note: potency is the fitted concentration of half-maximal effect. An outline of the steps: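 Agonist activity was scored in C3RL4 cells bearing a retinoic acid response element luciferase construct. Cells were treated with compounds for 6 hr at 37 C, and luciferase signal was measured as luminescence.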
Test [5] can be described thus: qHTS assay to identify small molecule antagonists of the estrogen related receptor (ERR) signaling pathway from Tox21 library - cell viability counter screen (AID 1224834). Note: nearly all actives have a fitted effect of over 30% in size. Note: potency is the fitted concentration of half-maximal effect. An outline of the steps:
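Cytotoxicity of test substances is gauged in the same ERR cells used for the antagonist screen, after 17.5 h of compound treatment at 37 C, by CellTiter-Fluor fluorescence measured after 30 min.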

Test [6] deals with Luciferin 4-monooxygenase (Photinus pyralis) (UniProt P08659). In words: qHTS assay to identify small molecule inhibitors of firefly luciferase (AID 1224835). Note: nearly all actives have a fitted effect of over 25% in size. Note: potency is the fitted concentration of half-maximal effect. The method, boiled down: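 Biochemical qHTS: compounds run as interplate titrations against purified firefly enzyme, with D-luciferin and ATP each at its KM concentration. Light output recorded by CCD imaging.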
Sequence of Luciferin 4-monooxygenase (Photinus pyralis) (P08659 whole entry, looked up): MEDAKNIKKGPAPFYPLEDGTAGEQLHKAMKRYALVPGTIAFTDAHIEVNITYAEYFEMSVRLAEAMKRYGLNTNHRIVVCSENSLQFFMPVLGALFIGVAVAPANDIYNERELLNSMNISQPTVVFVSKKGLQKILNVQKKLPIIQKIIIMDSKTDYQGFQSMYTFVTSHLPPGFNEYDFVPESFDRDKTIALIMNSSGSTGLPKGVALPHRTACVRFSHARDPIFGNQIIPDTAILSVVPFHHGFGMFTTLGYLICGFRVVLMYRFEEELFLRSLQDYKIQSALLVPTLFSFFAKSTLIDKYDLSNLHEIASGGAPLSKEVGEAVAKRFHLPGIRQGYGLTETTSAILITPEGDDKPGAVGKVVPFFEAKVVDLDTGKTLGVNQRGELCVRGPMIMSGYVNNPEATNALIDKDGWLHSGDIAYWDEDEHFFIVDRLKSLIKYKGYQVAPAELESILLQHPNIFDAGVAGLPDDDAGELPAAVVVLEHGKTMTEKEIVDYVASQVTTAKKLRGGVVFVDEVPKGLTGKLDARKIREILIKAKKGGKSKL
Test [7] is described as follows: qHTS assay to identify small molecule agonists of the constitutive androstane receptor (CAR) signaling pathway - cell viability counter screen (AID 1224836). Note: nearly all actives have a fitted effect of over 45% in size. Note: potency is the fitted concentration of half-maximal effect. An outline of the steps: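 Using CellTiter-Fluor, viability of HepG2 cells harbouring hCAR and CYP2B6-2.2kb was measured following 23 h incubation with a 15-concentration compound series plus PK11195 (0.75 uM final).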

The nature of test [8]: qHTS assay to identify small molecule antagonists of the constitutive androstane receptor (CAR) signaling pathway - cell viability counter screen (AID 1224837). Note: nearly all actives have a fitted effect of over 45% in size. Note: potency is the fitted concentration of half-maximal effect. The method, boiled down:
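Multiplexed cytotoxicity read-out for the CAR antagonist screen: double-stable HepG2-CYP2B6-hCAR cells co-treated with 50 nM CITCO (final) and compound over 15 concentrations, incubated 23 hr, then assessed by CellTiter-Fluor fluorescence.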

Test [9] in a line: qHTS assay to identify small molecule antagonists of the retinoid acid receptor (RAR) signaling pathway - cell viability counter screen (AID 1159551). Note: nearly all actives have a fitted effect of over 35% in size. An outline of the steps:
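Cytotoxicity counter screen in C3RL4 cells: 6 h compound exposure with 1 uM retinol (final), viability from cellular ATP by luminescence.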

Test [10] is described as follows: qHTS assay to identify small molecule antagonists of the estrogen related receptor signaling pathway with the pleiotropic PPARgamma coactivator (PGC) cell viability counter screen (AID 1224822; note: series mostly up to about 46 µM). An outline of the steps: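 Seed PGC/ERR cells (2,000/well); incubate 6 h at 37 C/5% CO2; pin-transfer compounds in DMSO; incubate 17.5 h at 37 C; add CellTiter-Fluor; after 30 min read fluorescence.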

Sequence of Retinoic acid receptor RXR-alpha (Homo sapiens) (P19793 whole entry, looked up): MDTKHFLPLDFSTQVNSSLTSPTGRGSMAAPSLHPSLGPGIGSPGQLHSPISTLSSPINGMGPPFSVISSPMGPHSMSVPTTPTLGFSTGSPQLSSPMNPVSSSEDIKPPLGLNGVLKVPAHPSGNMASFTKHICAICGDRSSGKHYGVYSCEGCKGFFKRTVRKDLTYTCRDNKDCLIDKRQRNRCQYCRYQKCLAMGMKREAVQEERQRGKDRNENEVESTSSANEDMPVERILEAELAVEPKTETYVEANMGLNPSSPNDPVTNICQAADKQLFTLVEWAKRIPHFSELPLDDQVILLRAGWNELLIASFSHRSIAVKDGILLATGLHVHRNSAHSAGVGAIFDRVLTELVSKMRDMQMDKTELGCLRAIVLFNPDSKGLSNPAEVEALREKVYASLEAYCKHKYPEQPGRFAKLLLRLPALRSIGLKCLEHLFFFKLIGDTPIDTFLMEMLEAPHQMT

In the case of `OC[C@H]1O[C@@](CO)(O[C@H]2O[C@H](CO)[C@@H](O)[C@H](O)[C@H]2O)[C@@H](O)[C@@H]1O`, the Potency entry in [1], in [2], in test [3], in test [4], in test [5] and in test [6] was “inactive” throughout. The Potency entry in [7] and in test [8] was “inactive” each time.

With `CC(=O)c1ccccc1`, the Potency result in [1], in [2], in test [5], in test [6], in [7] and in [8] was “inactive” in each case.

Regarding `O=C(OCCOCCOC(=O)c1ccccc1)c1ccccc1`, the Potency result in test [2], in test [3], in test [4], in [5], in test [6] and in test [7] was “inactive” each time. The Potency entry in [8] was “inactive”.

With `CCCCC(CC)COC(=O)CCCCC(=O)OCC(CC)CCCC` (stereo not drawn), the Potency result in test [2], in [3], in [4], in test [5], in [6] and in [7] was “inactive” throughout. Also, the Potency result in [8] was “inactive”.

Regarding `CCCCC(CC)COC(=O)C(C#N)=C(c1ccccc1)c1ccccc1` (stereo not drawn), the Potency result in [2], in test [4], in [5], in [6], in [7] and in test [8] was “inactive” in each case. Besides, in [3], the Potency was 30.6 µM (active).

In the case of `CCN(CC)c1ccc(C(=O)c2ccccc2C(=O)O)c(O)c1`, the Potency entry in [2], in test [3], in test [5], in test [7] and in test [8] was “inactive” each time. The Potency was 10.9 µM (active) and 34.4 µM (active) in [4]; 28.4 µM (active) and 25.2 µM (active) in test [6].

For the compound `COc1ccc(Cl)cc1C(=O)NCCc1ccc(S(=O)(=O)NC(=O)NC2CCCCC2)cc1`, the Potency entry in test [2], in test [3], in test [4], in test [5], in test [7] and in test [8] was “inactive” in each case. Also, the compound was called inactive in test [9] and in test [10].

Take `c1c[nH]cn1`: the Potency entry in test [2], in test [3], in [4], in test [5], in test [6] and in test [7] was “inactive” in each case. The Potency result in [8] was “inactive”.

Consider `OCCOCCN1CCN(C2=Nc3ccccc3Sc3ccccc32)CC1`, for which the Potency result in test [2], in test [3], in test [4], in [5], in test [7] and in test [8] was “inactive” throughout.

With `O=C(O)c1ccc2c(c1)C(=O)OC2=O`, the Potency result in test [2], in test [3], in test [4], in test [5], in [6] and in test [7] was “inactive” throughout. For the same compound, in [8], the Potency entry is “inactive”. Besides, in test [9], the compound was called inactive.

On to `CCCCCCCCCCCCCCO`, for which the Potency result in test [1], in test [2], in test [5], in test [7] and in test [8] was “inactive” each time. Further, in test [6], the Potency was 22.7 µM (active).

Take `O=C(O)c1cc(=O)c2c(OCC(O)COc3cccc4oc(C(=O)O)cc(=O)c34)cccc2o1`: the Potency result in test [2], in [3], in test [4], in test [5], in test [6] and in [7] was “inactive” throughout. Moreover, the Potency result in test [8] is “inactive”.

With `FC(F)(F)c1ccc(Cl)c(Cl)c1`, the Potency result in test [1], in [2], in test [5], in test [6], in test [7] and in test [8] was “inactive” throughout.

`CCCCC(CC)CO` (stereo not drawn): the Potency entry in test [2], in [5], in test [6], in test [7] and in test [8] was “inactive” each time. Moreover, the outcome in test [9] was inactive.

As to `OCCOCCOCCO`, the Potency result in [2], in [5], in test [6], in test [7] and in test [8] was “inactive” in each case. Moreover, the compound was called inactive in test [9].

As for `Nc1ccccc1[N+](=O)[O-]`, the Potency result in test [1], in test [2], in test [3], in [5], in test [6] and in test [7] was “inactive” throughout. Further, in test [8], the Potency entry is “inactive”.

For the compound `COc1cc(Cc2cnc(N)nc2N)cc(OC)c1OC`, the Potency result in test [2], in [3], in test [4], in test [5], in test [6] and in test [7] was “inactive” throughout. The Potency entry in [8] was “inactive”. Further, the call in test [10] was inactive.

Consider `CCCCCCCCC/C=C/CC1CC(=O)OC1=O` (stereo not drawn), for which the Potency entry in [1], in [2], in [5], in test [7] and in [8] was “inactive” in each case. Further, the Potency in test [6] is 71.3 µM (active).

With `CC(C)(C)[C@@H](O)[C@@H](Cc1ccc(Cl)cc1)n1cncn1`, the Potency result in [2], in test [3], in test [4], in [5], in test [6] and in test [7] was “inactive” throughout. In addition, the Potency result in test [8] was “inactive”. Also, in test [9], the compound was classed as inactive.

For the compound `CCCCCC/C(C=O)=C\c1ccccc1`, the Potency result in test [2], in [3], in test [4], in test [5], in [7] and in [8] was “inactive” throughout.

`C=CCOC(=O)c1ccccc1C(=O)OCC=C`: the Potency result in test [2], in [3], in test [4], in test [5], in test [6] and in test [7] was “inactive” throughout. Besides, the Potency entry in [8] is “inactive”. The compound was called inactive in test [9].

On to `Cc1cnc(C(=O)NCCc2ccc(S(=O)(=O)NC(=O)NC3CCCCC3)cc2)cn1`, for which the Potency result in [2], in [4], in test [5], in test [6], in test [7] and in test [8] was “inactive” in each case. Further, the result in test [10] was inactive.

As for `CCCCCCCCCCCCOCCO`, the Potency result in [2], in test [3], in test [5], in test [7] and in test [8] was “inactive” each time. In addition, in [6], the Potency is 25.2 µM (active) and 30.9 µM (active).

In the case of `COS(C)(=O)=O`, the Potency result in test [2], in test [5], in [6], in test [7] and in test [8] was “inactive” in each case.

`O=C(O)CCCCCCCCCCC(=O)O`: the Potency entry in [1], in test [2], in [5], in test [6], in test [7] and in test [8] was “inactive” in each case.

On to `CCCCCCCCCCCCc1ccccc1`, for which the Potency entry in test [2], in [3], in test [4], in test [5], in test [6] and in [7] was “inactive” in each case. Moreover, in [8], the Potency entry is “inactive”. Also, in test [9], the outcome was inactive.

As for `CC(C)CC(=O)CC(C)C`, the Potency result in test [1], in test [2], in [5], in [6], in test [7] and in test [8] was “inactive” throughout.

For the compound `CCCCCCCCCCCCCCCO`, the Potency entry in test [2], in test [3], in [4], in test [5], in test [6] and in test [7] was “inactive” in each case. Also, the Potency result in test [8] was “inactive”. In addition, in [9], the compound was called inactive.

Consider `ON=C1CCCCC1`, for which the Potency entry in test [2], in [3], in test [4], in [5], in [6] and in test [7] was “inactive” each time. In test [8], the Potency result is “inactive”.

Turning to `Nc1cc([N+](=O)[O-])ccc1O`, the Potency entry was “inactive and 9.72 µM (active)” in test [1]; 48.6 µM (active) and 30.5 µM (active) in [5]; 48.6 µM (active) in [7]; 30.6 µM (active) in [8]. Further, the Potency result in test [2] and in test [6] was “inactive” each time.

On to `Cc1ccc(N(C)C)cc1`, for which the Potency result in [1], in test [2], in [3], in test [4], in test [5] and in [6] was “inactive” throughout. Moreover, the Potency result in test [7] and in [8] was “inactive” throughout.

Regarding `COc1ccc(Nc2ccccc2)c(C)c1`, the Potency result in test [1], in test [2], in test [5], in test [6], in test [7] and in test [8] was “inactive” throughout.
